Structures are written as SMILES. Values joined by “and” are separate entries in the source; they are usually repeats but may differ in a detail not shown here. Equal values may be shown once. The source holds several records for some structures; these can differ, active in one and inactive in another. Active and inactive are the calls of the source. Rule for the calls: active = hit-call score of the fitted dose curve at least 0.9, where 1 is the maximum; inactive = score below 0.9.

Broadly, the AC50 is the midpoint of the concentration-response curve, whichever way the signal moves.

Read-out in the test: Interleukin-8 (IL8), CXCL8 (gene 3576)
As to the kind of experiment: BSK_IMphg_IL8: BioMAP Diversity Plus: IMphg Assay for Interleukin-8 (IL8) Biomarker Activity (AID 2284277). As to conditions: primary human endothelial cells with macrophages. The method, boiled down:
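IL-8 levels were measured by ELISA 24 h after dosing in primary human venular endothelial cell–macrophage cultures, referenced to DMSO; parallel SRB staining monitored overt cytotoxicity.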
For `COC(F)(C(F)F)C(F)(F)F` (configuration not stated), the outcome was inactive.

Take `OC(O)C(F)(F)C(F)(F)F`: the outcome was inactive. For `O=C(O)CCC(F)(F)C(F)(F)C(F)(F)C(F)(F)C(F)(F)C(F)(F)C(F)(F)F`, the AC50 was 1.98 µM (active) and 2.14 µM (active). With `O=S(=O)(Cl)C(F)(F)C(F)(F)C(F)(F)C(F)(F)C(F)(F)C(F)(F)C(F)(F)C(F)(F)F`, the concentration at half-maximal activity (AC50) is 36.7 µM (active) and the outcome was inactive. With `O=S(=O)(O)CCC(F)(F)C(F)(F)C(F)(F)C(F)(F)F`, the outcome was inactive. Turning to `NC(=O)C(F)(F)C(F)(F)C(F)(F)C(F)F`, the result was inactive. On to `C=CC(=O)OCC(F)(F)C(F)(F)C(F)(F)COC(=O)C=C`, for which the AC50 was 50.7 µM (active) and 45.9 µM (active).

As for `O=C(Cl)C(F)(F)C(F)(F)C(F)(F)C(F)(F)C(F)(F)C(F)(F)C(F)(F)F`, the AC50 was 30 µM (active) and 36.9 µM (active).

As for `NC(=O)C(F)(F)C(F)(F)C(F)(F)C(F)(F)C(F)(F)C(F)(F)C(F)(F)F`, the outcome was inactive.

As to `OCC(O)CC(F)(F)C(F)(F)C(F)(F)C(F)(F)F` (configuration not stated), the result was inactive.

On to `FC(F)(F)C(F)(F)C(F)(F)C(F)(F)C(F)(F)C(F)(F)CC[Si](Cl)(Cl)Cl`, for which the result was inactive. Regarding `OCC(F)(F)C(F)(F)C(F)(F)C(F)(F)C(F)(F)C(F)(F)CO`, the result was inactive. Consider `OCC(O)CC(F)(F)C(F)(F)C(F)(F)C(F)(F)C(F)(F)C(F)(F)C(F)(F)C(F)(F)F` (configuration not stated), for which the outcome was inactive. On the same count and under the same terms, with `NC(=O)C(F)(F)C(F)(F)C(F)(F)F` the entry was “inactive”; with `C=CC(=O)OCC(F)(F)C(F)(F)C(F)(F)C(F)(F)C(F)(F)C(F)(F)C(F)(F)C(F)F`, “inactive”; with `O=C(F)C1(F)C(F)(F)C(F)(F)C(F)(F)C(F)(F)C1(F)F`, “inactive”. As to `O=S(=O)(OCC(F)(F)F)C(F)(F)C(F)(F)C(F)(F)C(F)(F)F`, the result was inactive. `OCC(F)(F)C(F)(F)C(F)(F)CO`: the outcome was inactive.

Turning to `CNS(=O)(=O)C(F)(F)C(F)(F)C(F)(F)C(F)(F)C(F)(F)C(F)(F)C(F)(F)C(F)(F)F`, the AC50 was 14.5 µM (active) and the result was inactive.

`O=C(O)C(F)(F)C(F)(F)C(F)(F)OC(F)(C(F)(F)F)C(F)(F)F`: the AC50 is 16.1 µM (active) and the result was inactive. For `C[Si](Cl)(Cl)CCC(F)(F)C(F)(F)C(F)(F)C(F)(F)C(F)(F)C(F)(F)F`, the outcome was inactive. In the case of `C=CC(=O)OCCC(F)(F)C(F)(F)C(F)(F)C(F)(F)F`, the result was inactive. On the same count and under the same terms, with `NC(O)(C(F)(F)F)C(F)(F)F` the entry was “inactive”. For `FC(F)(F)C(F)(F)C(F)(F)C(F)(F)C(F)(F)C(F)(F)C(F)(F)CCI`, the outcome was inactive.

Turning to `O=S(=O)(O)CCC(F)(F)C(F)(F)C(F)(F)C(F)(F)C(F)(F)C(F)(F)C(F)(F)C(F)(F)F`, the result was inactive.

As for `O=C(O)C(F)(F)C(F)(F)C(F)(F)OC(F)(F)F`, the outcome was inactive. For the compound `FC(F)(F)C(F)(F)C(F)(F)CC1CO1` (configuration not stated), the result was inactive. As for `O=C(Cl)C(F)(F)C(F)(F)C(F)(F)C(F)(F)C(F)(F)C(F)(F)F`, the AC50 was 15.8 µM (active) and 21.5 µM (active); the outcome was inactive. Turning to `C=C(C)C(=O)OCC(F)(F)C(F)(F)C(F)(F)C(F)F`, the outcome was inactive.

On to `CN(C(=O)C(F)(F)C(F)(F)C(F)(F)F)[Si](C)(C)C`, for which the result was inactive. The same measure, in the same setting: with `NCC(F)(F)C(F)(F)C(F)(F)C(F)(F)C(F)(F)C(F)(F)C(F)(F)C(F)(F)F` the entry was “inactive”. As to `CO[Si](C)(CCC(F)(F)C(F)(F)C(F)(F)C(F)(F)C(F)(F)C(F)(F)F)OC`, the outcome was inactive. With `NC(=O)C(F)(F)C(F)(F)C(F)(F)C(F)(F)C(N)=O`, the outcome was inactive.

For the origin of these results see PubChem BioAssay (EPA / NIEHS).
